The test system of assay [1] is MKL-1. The assay can be described thus: qHTS assay to identify novel small-molecules to repurpose for Merkel cell carcinoma treatment (AID 1296009). Further: nearly all actives have a fitted effect of over 60% in size. The settings on record: MCC and control cell lines, CellTiter-Glo viability, 72 h; series mostly up to 46 µM. The gist of the method: (§1)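 qHTS format: cells treated with library compounds in DMSO across 8 (NPC) or 11 (MIPE) concentrations. Readout after 72 hr at 37 degree celsius was CellTiter-Glo luminescence.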

The test system of assay [2] is MKL-2. Described as above. The settings on record: MCC and control cell lines, CellTiter-Glo viability, 72 h; series mostly up to 46 µM. A digest of the protocol: as §1
(In general: ATP-based viability assays read luminescence as a measure of living cells.)

In assay [3] the test system is UISO. The description is as above. The following applies: MCC and control cell lines, CellTiter-Glo viability, 72 h; series mostly up to 46 µM. The gist of the method: as §1
In assay [4] the test system is WaGa. The assay is described as above. The following applies: MCC and control cell lines, CellTiter-Glo viability, 72 h; series mostly up to 46 µM. A digest of the protocol: as §1
Assay [5] deals with C33A. Nature of the assay: Primary qHTS to identify gynecologic anti-cancer compounds using libraries of approved drugs and bioactive compounds (AID 1345084). Further: nearly all actives have a fitted effect of over 55% in size. The following applies: Gynecologic cancer cell panel viability, ATPlite luminescence, 48 h; series mostly up to 57.5 µM. A digest of the protocol:
(§2)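 48 h compound exposure at 37 C, 5% CO2; five-point qHTS. ATPlite luminescence readout of cell ATP.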

Assay [6] concerns CAOV3. The assay is described as above. The following applies: Gynecologic cancer cell panel viability, ATPlite luminescence, 48 h; series mostly up to 57.5 µM. A digest of the protocol:
as §2

Assay [7] concerns CASKI. Described as above. The following applies: Gynecologic cancer cell panel viability, ATPlite luminescence, 48 h; series mostly up to 57.5 µM. The gist of the method:
as §2

Assay [8] deals with Es-2. Described as above. The following applies: Gynecologic cancer cell panel viability, ATPlite luminescence, 48 h; series mostly up to 57.5 µM. The gist of the method:
as §2

Assay [9] has as its system HeLa. The description is as above. The settings on record: Gynecologic cancer cell panel viability, ATPlite luminescence, 48 h; series mostly up to 57.5 µM. The gist of the method: as §2
Assay [10] concerns Hek293T. Described as above. The following applies: Gynecologic cancer cell panel viability, ATPlite luminescence, 48 h, control line for the selectivity index; series mostly up to 57.5 µM. A digest of the protocol: as §2
Assay [11] relates to JEG-3. The description is as above. The following applies: Gynecologic cancer cell panel viability, ATPlite luminescence, 48 h; series mostly up to 57.5 µM. A digest of the protocol:
as §2

In assay [12] the test system is OV90. The assay is described as above. The settings on record: Gynecologic cancer cell panel viability, ATPlite luminescence, 48 h; series mostly up to 57.5 µM. The gist of the method:
as §2

The subject of assay [13] is PA-1. The description is as above. The settings on record: Gynecologic cancer cell panel viability, ATPlite luminescence, 48 h; series mostly up to 57.5 µM. A digest of the protocol: as §2
In assay [14] the test system is SKOV3. The description is as above. The settings on record: Gynecologic cancer cell panel viability, ATPlite luminescence, 48 h; series mostly up to 57.5 µM. The gist of the method:
as §2

The subject of assay [15] is Tov-21-G. The assay is described as above. The settings on record: Gynecologic cancer cell panel viability, ATPlite luminescence, 48 h; series mostly up to 57.5 µM. The gist of the method: as §2
The test system of assay [16] is Tov112D. The description is as above. The settings on record: Gynecologic cancer cell panel viability, ATPlite luminescence, 48 h; series mostly up to 57.5 µM. A digest of the protocol: as §2
The nature of assay [17]: qHTS assay to identify inhibitors of the type 1 interferon - major histocompatibility complex class I in skeletal muscle: Counter screen cell viability and HiBit confirmation (AID 1347412). On all read-outs here: nearly all actives have a fitted effect of over 60% in size. The following applies: iHSKM muscle cells + IFN-b, HiBiT or CellTiter-Glo, 24 h; for Potency: HiBiT; for activity change, negative = inhibition: Viability, at 45.9 µM (top of the series). A digest of the protocol: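 Human myoblast knock-in line, 4.0 ng/ml IFN-beta stimulation, 24 h compound treatment. Endpoints: HiBiT lytic luminescence (HLA-B level) and CellTiter Glo (ATP). Dosing 12 concentrations, 3-fold steps, 46 uM highest final.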

A short description of assay [18]: Drug repurposing screens with cells derived from glioblastoma tumor samples (AID 1345199). Further: nearly all actives have a fitted effect of over 40% in size. The settings on record: GBM patient neurospheres viability, ATP luminescence, 48 h. The gist of the method: (§3)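 Four patient lines of CD133+ GBM neurospheres were screened at several concentrations; hits were retested in those lines plus three slower-growing GBM lines, using 48-hour treatment and ATP-based viability.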

Assay [19] has as its system astro. The assay is described as above. The following applies: viability, ATP luminescence, 48 h; series mostly up to 45.9 µM. A digest of the protocol:
as §3

Inconclusive results are not listed. Unmarked numbers belong to inactive results. Active and inactive are the calls of the source. The call rests on the fitted dose curve; in most records, active means well fitted curve in the direction sought with a large enough effect; inconclusive means small, poorly fitted or top-dose-only effect, or another doubt; inactive means no such curve, though single readings can be large; an effect the other way counts as inactive or inconclusive.
On the % scale 0 is the no-effect control and ±100 the full control effect; potency means the concentration at half of the fitted maximal effect.

Regarding `CCCNC(=O)Nc1ccc(Oc2ncnc3cc(OC)c(OC)cc23)cc1Cl`, the Potency result in [1], in assay [2], in [3], in assay [4], in assay [5] and in assay [6] was “inactive” in each case. The Potency result in assay [7], in assay [8], in assay [9], in assay [10], in assay [11] and in assay [12] was “inactive” throughout. The Potency entry in assay [13], in assay [14], in assay [15] and in assay [16] was “inactive” each time.
As for `CNc1nccc(-c2cccnc2Oc2cc(C(=O)Nc3cccc(C(F)(F)F)c3)ccc2C)n1`, the Potency result in assay [1], in assay [2], in [3], in assay [4], in [5] and in assay [10] was “inactive” each time. Besides, the Potency result in assay [11] is “inactive”. Also, the Potency in assay [14] and in [15] was 28200 nM (active) throughout.
`Cc1ccc(CN2CCNCC2)cc1NC(=O)CNc1ccc(F)c(F)c1`: the Potency result in [1], in [2], in assay [3], in [4], in [5] and in assay [7] was “inactive” in each case. Besides, the Potency entry in assay [8], in assay [9], in assay [10], in assay [11], in [12] and in assay [13] was “inactive” in each case. In addition, the Potency entry in assay [14], in assay [15] and in assay [16] was “inactive” throughout.
As to `CC[C@@]1(O)C(=O)OCc2c1cc1n(c2=O)Cc2cc3cc(O)ccc3nc2-1`, the Potency is 37.2 nM (active) in assay [1]; 264 nM (active) in [2]; 74.3 nM (active) in [3]; 18.7 nM (active) in [4]; 794 nM (active) in assay [5]; 355 nM (active) in assay [6]. Also, the Potency in assay [7] was 398 nM (active); in assay [8], 355 nM (active); in assay [10] it was 1260 nM (active); in assay [13], 282 nM (active); in assay [15] it was 3550 nM (active); in [16] it was 79.4 nM (active). The Potency in assay [17] was 2790 nM (active). For the same compound, the activity change, negative = inhibition in [17] is 8.39%.
Regarding `Nc1ccccc1NC(=O)c1ccc(CNc2nccc(-c3cccnc3)n2)cc1`, the Potency was 2350 nM (active) in assay [1]; 1480 nM (active) in [2]; 2350 nM (active) in [3]; 418 nM (active) in assay [4]; 6310 nM (active) in assay [5]; 8910 nM (active) in assay [7]. Also, the Potency in assay [8] is 4470 nM (active); in [9], 891 nM (active); in assay [11], 3550 nM (active); in assay [13] it was 708 nM (active); in assay [14], 3980 nM (active); in assay [15], 2820 nM (active). Further, the values for the Potency in assay [16] and in assay [17] were 3550 nM (active) and 3940 nM (active), respectively. Moreover, in assay [17], the activity change, negative = inhibition was 3.24%.
On to `COC(=O)C[C@](O)(CCCC(C)(C)O)C(=O)O[C@@H]1C(OC)=C[C@]23CCCN2CCc2cc4c(cc2[C@H]13)OCO4`, for which the Potency entry in assay [1], in assay [2], in [3] and in assay [4] was “inactive” throughout. The activity, negative = cell killing in [18] (at 46.1 µM (top of the series), tumour line C) was -97.3%. Besides, the Potency is 224 nM (active) in assay [18] (tumour line A); 316 nM (active) in assay [18] (tumour line B); 1000 nM (active) in assay [18] (tumour line D); 251 nM (active) in assay [19]; 279 nM (active) in [17]. Further, in assay [17], the activity change, negative = inhibition is 0.0855%.
Consider `COc1ccc(-n2nc(C(N)=O)c3c2C(=O)N(c2ccc(N4CCCCC4=O)cc2)CC3)cc1`, for which the Potency result in assay [1], in assay [2], in assay [3], in [4], in [5] and in assay [6] was “inactive” each time. Besides, the Potency entry in assay [7], in [8], in assay [9], in assay [10], in assay [11] and in [12] was “inactive” each time. For the same compound, the Potency entry in [13], in assay [14], in assay [15] and in assay [16] was “inactive” each time.
Turning to `CCc1c2c(nc3ccc(O)cc13)-c1cc3c(c(=O)n1C2)COC(=O)[C@]3(O)CC`, the Potency was 11.8 nM (active) in [1]; 41.8 nM (active) in [2]; 20.9 nM (active) in [3]; 4.7 nM (active) in assay [4]; 251 nM (active) in [6]; 126 nM (active) in assay [7]. The Potency in assay [10] was 891 nM (active); in assay [11] it was 8910 nM (active); in assay [12] it was 1780 nM (active); in assay [15], 3160 nM (active); in [17], 1400 nM (active). Besides, in assay [17], the activity change, negative = inhibition is -11.1%.
Turning to `CCCCCN(CCC12CC3CC(CC(C3)C1)C2)C(=O)NCCCc1ccncc1`, the Potency result in [1], in [2], in [3], in [4], in [5] and in [6] was “inactive” each time. The Potency entry in [7], in [8], in assay [9], in [10], in assay [11] and in assay [12] was “inactive” each time. Moreover, the Potency result in assay [13], in [14], in assay [15] and in [16] was “inactive” in each case.

The record behind these values is PubChem BioAssay (NCATS).
